In all, about 5,500 compounds went through this assay and about 2,000 (36%) were called active. Inconclusive results (about 18%) are left out. Cut-off read from the data, not from the text of the source: active = normalized growth mostly below about 0.91 (no sharp cut-off); inconclusive = no clear call, values can overlap the other calls; inactive = mostly above about 0.92. This is one part of the list.
Assay: chemical genetic growth profiling, strain panel (AID 1159580);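 note: tested at 20 µM; growth read once vehicle control cultures reached saturation at 30 °C; 1 = growth at the plate median or of vehicle wells; lower values mean less growth of the strain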
Details: S. cerevisiae deletion strains, growth OD
[1] = locus YHR030C, strain SLT2, stronger effect = lower value
[2] = locus YAL013W, strain DEP1, stronger effect = lower value
[3] = locus YJR075W, strain HOC1, stronger effect = lower value
[4] = locus YNL153C, strain GIM3, stronger effect = lower value
[5] = locus YNL322C, strain KRE1, stronger effect = lower value
[6] = locus YPL055C, strain LGE1, stronger effect = lower value

Measured: normalized growth

CN[C@H]1CC[C@@H](c2ccc(Cl)c(Cl)c2)c2ccccc21
active: locus YAL021C, strain ccr4, stronger effect = lower value 0.529 | locus YAL026C, strain drs2, stronger effect = lower value 0.0645 | locus YBL061C, strain skt5, stronger effect = lower value 0.864 | locus YBR009C, strain hhf1, stronger effect = lower value 0.82 | locus YBR023C, strain chs3, stronger effect = lower value 0.858 | locus YBR231C, strain swc5, stronger effect = lower value 0.89 | locus YBR279W, strain paf1, stronger effect = lower value 0.905 | locus YCL016C, strain dcc1, stronger effect = lower value 0.866 | locus YDR069C, strain doa4, stronger effect = lower value 0.639 | locus YDR137W, strain rgp1, stronger effect = lower value 1.29 [resistant] | locus YDR195W, strain ref2 1.47 [resistant] | locus YDR335W, strain msn5, stronger effect = lower value 0.849 | locus YEL003W, strain gim4, stronger effect = lower value 0.898 | locus YER015W, strain faa2, stronger effect = lower value 0.634 | locus YFR010W, strain ubp6, stronger effect = lower value 0.605 | locus YGL173C, strain kem1, stronger effect = lower value 0.799 | locus YGL253W, strain hxk2, stronger effect = lower value 0.859 | locus YHR013C, strain ard1, stronger effect = lower value 0.677 | locus YHR027C, strain rpn1, stronger effect = lower value 0.817 | locus YHR142W, strain chs7, stronger effect = lower value 0.77 | locus YJL095W, strain BCK1 (second series), stronger effect = lower value 0.0692 | locus YJL129C, strain trk1, stronger effect = lower value 0.794 | locus YJL164C, strain tpk1, stronger effect = lower value 0.855 | locus YJL166W, strain qcr8, stronger effect = lower value 0.862 | locus YLR027C, strain aat2, stronger effect = lower value 0.921 | locus YLR221C, strain rsa3, stronger effect = lower value 0.9 | locus YLR320W, strain mms22, stronger effect = lower value 0.805 | locus YLR342W, strain FKS1, stronger effect = lower value 0.647 | locus YLR357W, strain rsc2, stronger effect = lower value 1.17 [resistant] | locus YLR370C, strain arc18, stronger effect = lower value 0.703 | locus YMR058W, strain fet3, stronger effect = lower value 0.661 | locus YMR205C, strain PFK2, stronger effect = lower value 0.866 | locus YMR231W, strain pep5, stronger effect = lower value 0.0786 | locus YNL071W, strain lat1, stronger effect = lower value 0.847 | locus YNL209W, strain ssb2, stronger effect = lower value 0.846 | locus YOR070C, strain gyp1, stronger effect = lower value 0.817 | locus YOR083W, strain WHI5, stronger effect = lower value 0.824 | locus YOR106W, strain vam3, stronger effect = lower value 0.622 | locus YOR270C, strain vph1, stronger effect = lower value 0.348 | locus YOR290C, strain snf2, stronger effect = lower value 0.852 | locus YPL051W, strain arl3, stronger effect = lower value 0.776
inactive: locus YAL030W, strain snc1, stronger effect = lower value 0.985 | locus YBR171W, strain sec66, stronger effect = lower value 1.01 | locus YCL011C, strain gbp2, stronger effect = lower value 0.919 | locus YCL061C, strain MRC1, stronger effect = lower value 0.956 | locus YCL069W, strain vba3, stronger effect = lower value 0.968 | locus YCR088W, strain abp1, stronger effect = lower value 0.964 | locus YDL005C, strain med2, stronger effect = lower value 1.07 | locus YDL040C, strain nat1, stronger effect = lower value 1.02 | locus YDR001C, strain nth1, stronger effect = lower value 1.02 | locus YDR159W, strain sac3, stronger effect = lower value 1.05 | locus YDR297W, strain sur2, stronger effect = lower value 0.976 | locus YDR334W, strain swr1, stronger effect = lower value 1.04 | locus YDR392W, strain spt3, stronger effect = lower value 0.939 | locus YEL037C, strain rad23, stronger effect = lower value 0.953 | locus YEL061C, strain CIN8 (second series), stronger effect = lower value 1 | locus YER016W, strain bim1, stronger effect = lower value 0.986 | locus YER111C, strain swi4, stronger effect = lower value 1.01 | locus YER155C, strain BEM2 (second series), stronger effect = lower value 1.01 | locus YGL167C, strain pmr1, stronger effect = lower value 1.04 | locus YGL227W, strain vid30, stronger effect = lower value 1.02 | locus YGL240W, strain doc1, stronger effect = lower value 1.06 | [1] 0.859 | locus YHR079C, strain IRE1, stronger effect = lower value 0.959 | locus YJL092W, strain hpr5, stronger effect = lower value 0.945 | locus YJL095W, strain BCK1, stronger effect = lower value 0.935 | locus YJL115W, strain asf1, stronger effect = lower value 1.03 | locus YJL154C, strain vps35, stronger effect = lower value 1.02 | locus YJR066W, strain TOR1, stronger effect = lower value 0.929 | locus YKL160W, strain elf1, stronger effect = lower value 0.931 | locus YKR026C, strain gcn3, stronger effect = lower value 0.999 | locus YKR091W, strain srl3, stronger effect = lower value 1.02 | locus YLL001W, strain dnm1, stronger effect = lower value 0.929 | locus YLL026W, stronger effect = lower value 0.942 | locus YLL041C, strain sdh2, stronger effect = lower value 1.01 | locus YLR113W, strain HOG1, stronger effect = lower value 0.936 | locus YLR258W, strain gsy2, stronger effect = lower value 0.932 | locus YLR262C, strain YPT6 (second series), stronger effect = lower value 1.02 | locus YLR384C, strain iki3, stronger effect = lower value 1.02 | locus YML120C, strain ndi1, stronger effect = lower value 0.983 | locus YMR125W, strain sto1, stronger effect = lower value 0.943 | locus YMR129W, stronger effect = lower value 1.03 | locus YNL183C, strain NPR1, stronger effect = lower value 0.954 | locus YNL248C, strain rpa49, stronger effect = lower value 0.935 | locus YNL322C, strain KRE1 (second series), stronger effect = lower value 1.08 | locus YNR049C, strain mso1, stronger effect = lower value 0.996 | locus YOR001W, strain rrp6, stronger effect = lower value 0.928 | locus YOR080W, strain dia2, stronger effect = lower value 0.982 | locus YOR231W, strain MKK1, stronger effect = lower value 0.988 | locus YOR265W, strain rbl2, stronger effect = lower value 0.953 | locus YPL078C, strain atp4, stronger effect = lower value 0.922 | locus YPL106C, strain sse1, stronger effect = lower value 1.03 | locus YPL240C, strain hsp82, stronger effect = lower value 1.01 | locus YPL256C, strain CLN2, stronger effect = lower value 0.969

O=C1CC(=O)CC(c2ccc(Cl)c(Cl)c2)C1
inactive: [2] 0.982 | locus YBR229C, strain ROT2, stronger effect = lower value 0.998 | locus YDL101C, strain DUN1, stronger effect = lower value 1.02 | locus YDR150W, strain NUM1, stronger effect = lower value 1.04 | locus YEL061C, strain CIN8, stronger effect = lower value 0.978 | locus YGR078C, strain PAC10, stronger effect = lower value 0.997 | [1] 1.04 | locus YHR087W, strain rtc3, stronger effect = lower value 0.98 | locus YJR043C, strain POL32, stronger effect = lower value 1.01 | [3] 1.01 | locus YKL190W, strain CNB1, stronger effect = lower value 0.998 | locus YLR039C, strain RIC1, stronger effect = lower value 0.959 | locus YLR058C, strain SHM2 (second series), stronger effect = lower value 0.985 | locus YLR085C, strain ARP6, stronger effect = lower value 0.983 | locus YLR262C, strain YPT6, stronger effect = lower value 0.949 | locus YML094W, strain GIM5, stronger effect = lower value 0.99 | locus YMR219W, strain ESC1, stronger effect = lower value 0.991 | locus YMR263W, strain SAP30, stronger effect = lower value 1.01 | locus YMR307W, strain GAS1, stronger effect = lower value 1.02 | [4] 0.997 | locus YNL298W, strain CLA4 (second series), stronger effect = lower value 1 | [5] 0.976 | locus YNR030W, strain Alg12, stronger effect = lower value 1 | [6] 1.15 | locus YPL241C, strain CIN2, stronger effect = lower value 1.01 | locus YPR135W, strain CTF4, stronger effect = lower value 1.22

CN[C@@H]1C[C@@H](c2ccc(Cl)c(Cl)c2)c2ccccc21
inactive: [2] 0.923 | locus YAL040C, strain CLN3, stronger effect = lower value 1.02 | locus YCL061C, strain MRC1 (second series), stronger effect = lower value 0.942 | locus YER002W, strain NOP16, stronger effect = lower value 1.06 | [3] 0.958 | locus YNL175C, strain NOP13, stronger effect = lower value 1 | locus YNL197C, strain WHI3, stronger effect = lower value 1.01 | locus YNL224C, strain SQS1, stronger effect = lower value 1.07 | [6] 0.927
active: locus YDR363W, strain ESC2, stronger effect = lower value 0.865 | [4] 0.663 | [5] 0.738 | locus YOR083W, strain WHI5 (second series), stronger effect = lower value 0.826
